Rows were chosen to be rich in hits. Some 1.4% of all compounds tested hit in one or more screens of this group.
PrPC surface inh: inhibitors of human cell surface prion protein PrPC, primary screen, cell-based, TR-FRET. Major prion protein (Homo sapiens), P04156. TR-FRET read-out. inhibition, % at 13.8 µM. 370,000 tested, 0.43% active. AID 720596, 2013; in the data active = inhibition above about 24%; also: 0% = median of the test wells and 100% = reference compound wells
Sa ugtP lethal: growth inhibition of ugtP-null S. aureus, primary screen, RN4220 ugtP deletion, OD600; growth inhibition, % (no concentration beside the values); 16 h; AID 1259309, 2017; 330,000 tested, 0.54% active; in the data active = growth inhibition above about 68%;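 also: plate controls were untreated wells for no effect and antibiotic for full effect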
BJeLR viability: MLPCN primary cell-based screen for lethality selective to Ras in HRASV12 cells; BJeLR (HRASV12) viability, CellTiter-Glo ATP luminescence, 48 h; 300,000 tested, 0.17% active; AID 1554, 2009; inhibition, % (concentration not given with the values); in the data active = inhibition above about 50%
VHR inh abs: VHR1 phosphatase inhibitors, primary screen, biochemical, absorbance, uHTS; Dual specificity protein phosphatase 3 (Homo sapiens), P51452; 290,000 tested, 0.52% active; inhibition, % at 13.3 µM; AID 1654, 2009; recombinant VHR phosphatase, pNPP absorbance; in the data active = inhibition above about 50%
Target sequence (P51452 whole entry, looked up): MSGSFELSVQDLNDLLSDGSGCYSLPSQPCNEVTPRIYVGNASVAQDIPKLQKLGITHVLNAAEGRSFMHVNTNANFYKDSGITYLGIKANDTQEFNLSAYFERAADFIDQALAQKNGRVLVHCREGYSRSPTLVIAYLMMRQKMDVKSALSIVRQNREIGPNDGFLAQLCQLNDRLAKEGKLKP
Sa RN4220 lethal: growth inhibition of S. aureus RN4220, primary screen, OD600. 16 h. 330,000 tested, 0.33% active. inhibition, % (concentration not given with the values); in the data active = inhibition above about 85%;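 also: plate controls were untreated cells for no effect and reference antibiotic for full effect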
3CLpro inhibitor: SARS-CoV 3CLpro protease inhibitors, primary screen, biochemical, quenched FRET | 290,000 tested, 0.14% active | Replicase polyprotein 1ab (Severe acute respiratory syndrome coronavirus), P0C6X7 | AID 1706, 2009 | inhibition, % at 6 µM | recombinant SARS-CoV 3CLpro, quenched FRET peptide cleavage; in the data active = inhibition above about 12%
* = called active by the depositor; / = no result shown; + = active, no number.

SMILES	PrPC surface inh	Sa ugtP lethal	BJeLR viability	VHR inh abs	Sa RN4220 lethal	3CLpro inhibitor
O=C(CN1C(=O)CSc2ccc(S(=O)(=O)N3CCCCC3)cc21)NCc1ccccc1Cl	4	-1	-1	56*	3	3
CCn1cc(C(=O)NCCCOC)c(=O)c2cc(S(=O)(=O)N(C)C3CCCCC3)ccc21	-2	3	-15	8	11	1
CC(=CC(=O)O)CC[C@@]1(C)C(C)CC[C@@]2(C)C(C)=CCCC12 (some centres undefined)	/	38	/	/	-7	/
CC1CCC(C(C)C)C(OC(=O)C[n+]2cc(-c3ccc(Cl)cc3)n3c2CCC3)C1 (centres undefined)	6	101*	11	18	101*	1
CC(C)c1cc(C(=O)N2CCCC(C(=O)c3ccc4ccccc4c3)C2)on1 (centres undefined)	13	2	12	-4	-3	4
Cc1nc(N2CCN(Cc3ccc(Cl)cc3)CC2)c2oc3ccccc3c2n1	-1	-26	2	0	3	3
O=C1C2C3C=CC(C3)C2C(=O)N1N=Cc1ccc(-c2ccccc2[N+](=O)[O-])o1 (centres undefined)	/	10	/	/	7	/
NC(=NOC(=O)c1cccc2ccccc12)c1ccc(Br)cc1	/	-1	/	/	-7	/
CCN1CCN(C(=S)c2ccc(Cl)cc2)CC1	-6	6	-6	50*	1	-5
Cc1nn(C)c(C)c1S(=O)(=O)N(CC(=O)N1CCc2ccccc21)c1ccc(C(C)C)cc1	7	17	-6	50*	5	2
COc1ccc2[nH]c(=O)c(CN(Cc3cccs3)S(=O)(=O)c3cccc4nsnc34)cc2c1	1	-10	52*	-13	8	3
COc1ccc(C(=O)C2CCCN(C3CSCCSC3)C2)c(OC)c1 (centres undefined)	-2	/	-1	57*	/	6
COc1ccc(C(=O)OCC[N+]2(C)CCOCC2)cc1	-4	12	12	53*	-3	-2
O=C(Cn1nc(CNc2ccc(Cl)cc2)[n+]2c1CCCCC2)c1ccc(Br)cc1	3	98*	-9	8	89*	3
CSc1nc2ccc3nc(NC(=O)c4cccs4)sc3c2s1	0	-32	-2	28	-2	2
O=c1[nH]c(CN2CCN(c3ccccc3O)CC2)nc2scc(-c3ccccc3Cl)c12	7	0	4	18	2	1
COc1ccc(-[n+]2c(C)cc(/C=C3\Sc4ccccc4N3C)cc2C)cc1	17	100*	45	4	100*	-3
CCN1C/C(=C/c2ccc(OC)c(O)c2)C(=O)/C(=C/c2ccc(OC)c(O)c2)C1	-6	9	55*	7	6	5
Cc1ccccc1N=C1NC(=O)/C(=C/c2cccn2-c2cccc(C(=O)O)c2)S1	8	2	2	56*	2	-3
CC1(C)OC2CC3C4CC(F)C5=CC(=O)CC[C@]5(C)C4C(O)C[C@]3(C)[C@]2(C(=O)CO)O1 (some centres undefined)	/	-2	/	/	3	/
O=C(NN=Cc1cc([N+](=O)[O-])ccc1O)C1CC1	/	80	/	/	90*	/
COc1ccc(NC(=O)Nc2cccc3c2OC(CN(C)S(C)(=O)=O)C(C)CN(C(C)CO)C3=O)cc1 (centres undefined)	/	5	/	/	4	/
COc1ccc(C(C)=O)cc1CSc1nnc(-c2ccncc2)n1C	-9	-12	-2	-11	0	0
COc1ccc(NC(=O)/C(Cl)=C(/Cl)S(=O)(=O)Cc2ccc(C)cc2)cn1	/	98*	0	26	37	0
O=C(C1=CC(c2ccc(Br)cc2)CC(OCCCCO)O1)N1CCN(Cc2ccc3c(c2)OCO3)CC1 (centres undefined)	/	2	/	/	6	/
SMILES	PrPC surface inh	Sa ugtP lethal	BJeLR viability	VHR inh abs	Sa RN4220 lethal	3CLpro inhibitor
Cc1ccc(SCC(=O)Nc2nnc(C(C)(C)C)s2)cc1	-3	8	-6	54*	1	1
Cc1nn(C)c(C)c1NC(=O)Nc1ccc(Cl)c(Cl)c1	5	89	3	18	+	4
CCOc1ccc2c(c1)C(C)=CC(C)(C)N2S(=O)(=O)c1ccc(F)cc1	5	-12	0	43	4	-1
O=C(Nc1cccnc1)Nc1cc(Cl)cc(Cl)c1	4	99*	-4	18	100*	12
COc1cccc(C(C(=O)NC2CCCC2)N(Cc2cccnc2)C(=O)Cc2cccs2)c1 (centres undefined)	1	-1	-7	50*	1	6
C=CCNC(=O)C(=Cc1ccccc1OCC)NC(=O)c1ccccc1	/	0	/	/	1	/
O=[N+]([O-])c1ccc(C(O)C(CO)NC(=S)Nc2ccccc2)cc1 (centres undefined)	-9	39	3	8	9	6
CCCCCC=CC1=CC(=O)CC(c2ccc(OC)c(OC)c2)C1 (centres undefined)	/	66	/	/	5	/
COC(=O)c1ccccc1N1C(=O)C2C3C=CC(C3)C2C1=O (centres undefined)	/	-4	/	/	2	/
COc1ccc2[nH]c3c(N4CC(C)OC(C)C4)ncnc3c2c1 (centres undefined)	6	-12	-4	16	0	-3
COc1ccc(N2CCN(CC(=O)Nc3ncc(C)s3)CC2)cc1	0	5	-26	16	3	3
O=C(Nc1ccc2c(c1)OCO2)OC1CC2CCC(=O)N3CCC(C1)C23 (centres undefined)	/	1	/	/	3	/
CC(C)C(NC(=O)c1ccccc1)C(=O)OCC(=O)C=C1N(C)c2ccccc2C1(C)C (centres undefined)	/	-7	/	/	5	/
CCCCN1C(=N)N(C(CN2CCCC2CN2C(N)=NCC2Cc2ccccc2)C(C)C)CC1Cc1ccccc1 (centres undefined)	/	-2	/	/	-6	/
CC(C)(C)c1ccc(-n2ncc3c2CCCC3NC(=O)c2ccncc2)cc1 (centres undefined)	-4	-4	20	10	6	2
CCCSc1nc2cc(OC)c(OC)cc2c(=N)n1CCCN1CCOCC1	-11	3	-10	17	4	-4
C[C@@H]1C=CC(=O)O[C@@H]1c1ccc(Cl)cc1	2	/	77*	20	/	-6
O=C(CC=NOCc1ccc(Cl)cc1Cl)c1ccc(Cl)cc1	/	-2	/	/	6	/
S=C1Cc2ccccc2N1	41*	20	-5	12	-16	-68
